Values joined by “and” are separate entries in the source; they are usually repeats but may differ in a detail not shown here. Identical values can stand only once. Out of some 5,500 compounds screened, about 2,000 (36%) were called active. Roughly 18% stayed inconclusive and do not appear here. Rule as the data show it: active = normalized growth mostly below about 0.91 (no sharp cut-off); inconclusive = no clear call, values can overlap the other calls; inactive = mostly above about 0.92. The list shows a part of the results.
Test: chemical genetic growth profiling, strain panel (AID 1159580);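 also: tested at 20 µM; growth read once vehicle control cultures reached saturation at 30 °C; 1 = growth at the plate median or of vehicle wells; lower values mean less growth of the strain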
Conditions: S. cerevisiae deletion strains, growth OD

Measured: normalized growth

COc1ccc([C@@H]2CC(=O)c3c(O)cc(O)cc3O2)cc1O
inactive: locus YAL013W, strain DEP1, stronger effect = lower value 1.03 | locus YAL021C, strain ccr4, stronger effect = lower value 0.976 | locus YAL026C, strain drs2, stronger effect = lower value 0.978 | locus YAL030W, strain snc1, stronger effect = lower value 0.982 | locus YBL061C, strain skt5, stronger effect = lower value 0.977 | locus YBR009C, strain hhf1, stronger effect = lower value 0.983 | locus YBR021W, strain FUR4, stronger effect = lower value 1 | locus YBR023C, strain chs3, stronger effect = lower value 0.976 | locus YBR171W, strain sec66, stronger effect = lower value 0.999 | locus YBR229C, strain ROT2, stronger effect = lower value 1 | locus YBR231C, strain swc5, stronger effect = lower value 0.989 | locus YBR279W, strain paf1, stronger effect = lower value 0.982 | locus YCL011C, strain gbp2, stronger effect = lower value 0.975 | locus YCL016C, strain dcc1, stronger effect = lower value 0.961 | locus YCL029C, strain bik1, stronger effect = lower value 1.02 | locus YCL061C, strain MRC1, stronger effect = lower value 0.978 | locus YCL069W, strain vba3, stronger effect = lower value 0.99 | locus YCR088W, strain abp1, stronger effect = lower value 0.977 | locus YDL005C, strain med2, stronger effect = lower value 0.978 | locus YDL035C, strain GPR1, stronger effect = lower value 0.971 | locus YDL040C, strain nat1, stronger effect = lower value 0.986 | locus YDL074C, strain BRE1, stronger effect = lower value 1 | locus YDL101C, strain DUN1, stronger effect = lower value 1.01 | locus YDL185W, strain tfp1, stronger effect = lower value 1.01 | locus YDL192W, strain arf1, stronger effect = lower value 1 | locus YDR001C, strain nth1, stronger effect = lower value 0.973 | locus YDR069C, strain doa4, stronger effect = lower value 0.983 | locus YDR101C, strain arx1, stronger effect = lower value 1.02 | locus YDR137W, strain rgp1, stronger effect = lower value 0.973 | locus YDR159W, strain sac3, stronger effect = lower value 0.995 | locus YDR162C, strain NBP2, stronger effect = lower value 0.999 | locus YDR195W, strain ref2 0.994 | locus YDR297W, strain sur2, stronger effect = lower value 0.976 | locus YDR318W, strain mcm21, stronger effect = lower value 0.993 | locus YDR334W, strain swr1, stronger effect = lower value 0.985 | locus YDR335W, strain msn5, stronger effect = lower value 0.975 | locus YDR388W, stronger effect = lower value 1 | locus YDR392W, strain spt3, stronger effect = lower value 0.862 | locus YDR502C, strain sam2, stronger effect = lower value 0.995 | locus YEL003W, strain gim4, stronger effect = lower value 0.976 | locus YEL037C, strain rad23, stronger effect = lower value 0.973 | locus YEL061C, strain CIN8 (second series), stronger effect = lower value 0.977 | locus YEL061C, strain CIN8, stronger effect = lower value 1 | locus YER015W, strain faa2, stronger effect = lower value 0.983 | locus YER016W, strain bim1, stronger effect = lower value 0.976 | locus YER110C, stronger effect = lower value 1.01 | locus YER111C, strain swi4, stronger effect = lower value 0.963 | locus YER155C, strain BEM2 (second series), stronger effect = lower value 0.926 | locus YER155C, strain BEM2, stronger effect = lower value 0.998 | locus YER167W, strain BCK2, stronger effect = lower value 1 | locus YFR010W, strain ubp6, stronger effect = lower value 0.972 | locus YGL078C, strain dbp3, stronger effect = lower value 1 | locus YGL086W, strain mad1, stronger effect = lower value 1.03 | locus YGL167C, strain pmr1, stronger effect = lower value 0.977 | locus YGL173C, strain kem1, stronger effect = lower value 0.978 | locus YGL227W, strain vid30, stronger effect = lower value 0.988 | locus YGL240W, strain doc1, stronger effect = lower value 0.989 | locus YGL248W, strain PDE1, stronger effect = lower value 1.01 | locus YGL253W, strain hxk2, stronger effect = lower value 0.961 | locus YGR078C, strain PAC10, stronger effect = lower value 1.02 | locus YGR135W, strain pre9, stronger effect = lower value 0.979 | locus YGR229C, strain SMI1, stronger effect = lower value 0.983 | locus YGR252W, strain gcn5, stronger effect = lower value 0.893 | locus YHR013C, strain ard1, stronger effect = lower value 0.955 | locus YHR027C, strain rpn1, stronger effect = lower value 0.994 | locus YHR030C, strain SLT2, stronger effect = lower value 1.01 and 1 | locus YHR079C, strain IRE1 (second series), stronger effect = lower value 1.01 | locus YHR079C, strain IRE1, stronger effect = lower value 1.01 | locus YHR094C, strain hxt1, stronger effect = lower value 1.01 | locus YHR129C, strain ARP1, stronger effect = lower value 1 | locus YHR142W, strain chs7, stronger effect = lower value 0.918 | locus YHR200W, strain rpn10, stronger effect = lower value 0.993 | locus YIL066C, strain RNR3, stronger effect = lower value 0.979 | locus YIL073C, strain SPO22, stronger effect = lower value 1.05 | locus YIL125W, strain kgd1, stronger effect = lower value 1.01 | locus YIR030C, strain dcg1, stronger effect = lower value 1.01 | locus YJL092W, strain hpr5, stronger effect = lower value 0.976 | locus YJL095W, strain BCK1 (second series), stronger effect = lower value 0.978 | locus YJL095W, strain BCK1, stronger effect = lower value 1.04 and 1 | locus YJL115W, strain asf1, stronger effect = lower value 0.984 | locus YJL129C, strain trk1, stronger effect = lower value 0.939 | locus YJL134W, strain LCB3, stronger effect = lower value 1 | locus YJL154C, strain vps35, stronger effect = lower value 0.98 | locus YJL164C, strain tpk1, stronger effect = lower value 0.972 | locus YJL166W, strain qcr8, stronger effect = lower value 0.969 | locus YJL168C, strain set2, stronger effect = lower value 1 | locus YJL187C, strain SWE1 (second series), stronger effect = lower value 1.02 | locus YJL187C, strain SWE1, stronger effect = lower value 0.981
